# Results filed as inconclusive are left out. Unmarked numbers belong to inactive results. The call rests on the fitted dose curve; in most records, active means well fitted inhibition curve with a large enough effect; inconclusive means small, poorly fitted or top-dose-only effect; inactive means flat fitted curve, though single readings scatter.
# Molecular target: Calcium and integrin-binding protein 1 (Homo sapiens) (UniProt Q99828)
# Assay: Primary qHTS for Identification of Calcium Integrin Binding Protein 1 (CIB1) Competitor (AID 1508620); further: top concentration of the series differs between compounds
# Conditions: CIB1-GST / FITC-alphaIIb peptide fluorescence polarization; series mostly up to 57.7 µM; activity change, negative = inhibition: at the top concentration
# Procedure, shortened: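 Fluorescence polarization competition: GST-tagged CIB1 (1 uM final) preincubated with compound 15 min at room temperature, then FITC-labelled alphaIIb peptide (100 nM final) added. After 15 min at room temperature, polarization read at Ex 480/Em 540.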
# On the % scale 0 is the no-effect control and ±100 the full control effect.
# Calcium and integrin-binding protein 1 (Homo sapiens), sequence (Q99828 whole entry, looked up): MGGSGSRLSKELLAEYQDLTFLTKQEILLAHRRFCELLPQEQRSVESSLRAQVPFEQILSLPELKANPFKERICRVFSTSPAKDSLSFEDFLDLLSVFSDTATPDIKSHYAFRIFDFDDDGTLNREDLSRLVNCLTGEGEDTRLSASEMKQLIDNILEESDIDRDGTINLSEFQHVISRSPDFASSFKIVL
row,SMILES,"activity change, negative = inhibition"
1,O=C1c2ccccc2-[n+]2ccc3c([nH]c4ccccc43)c21,-17.7%
2,CC1(C)CCC[C@@]2(C)[C@@H]1CC[C@@]1(C)OC(=O)C[C@H]21,-5.24%
3,C=C1C(=O)OC2C=C(C)CCC=C(C)CCC12 (centres undefined),-4.8%
4,COc1ccc(-c2coc3cc(O)ccc3c2=O)cc1,1.05%
5,COc1ccc2c3c1OC1C[C@@H](O)C=C[C@@]31CCN(C)C2 (some centres undefined),-5.82%
6,C[C@]12CC[C@@H]3c4ccc(O)cc4CC[C@H]3[C@H]1C[C@@H](O)[C@H]2O,19.3%
7,CC(=Cc1ccccc1)C=C1SC(=S)N(CC(=O)O)C1=O,-5.35%
8,NC[C@@H]1O[C@@H](O[C@H]2[C@@H](O)[C@H](O[C@@H]3[C@@H](O)[C@@H](N)C[C@H](N)[C@H]3O[C@H]3O[C@H](CN)[C@@H](O)[C@@H](O)[C@H]3N)O[C@H]2CO)[C@H](N)[C@@H](O)[C@@H]1O,-1.97%
9,CC1(C)O[C@H]2C[C@@H]3[C@H]4CCC5=CC(=O)C=C[C@]5(C)[C@@]4(F)[C@@H](O)C[C@]3(C)[C@]2(C(=O)CO)O1,-1.99%
10,CC(C)(C)OC(=O)N[C@H]1CCCCCC=C[C@@H]2C[C@@]2(C(=O)NS(=O)(=O)C2CC2)NC(=O)[C@@H]2C[C@@H](OC(=O)N3Cc4cccc(F)c4C3)CN2C1=O,-3.43% [at 114 µM]
11,CCOC(=O)O[C@]1(C(=O)OCCl)CC[C@@H]2[C@H]3CCC4=CC(=O)C=C[C@]4(C)[C@@H]3[C@@H](O)C[C@@]21C,-1.02%
12,O=C1NC(=O)C(=Cc2cccc(C(F)(F)F)c2)S1,-13.1%
13,CC[C@]1(O)C[C@@H]2CN(CCc3c([nH]c4ccccc34)[C@@](C(=O)OC)(c3cc4c(cc3OC)N(C=O)[C@@H]3C45CCN4CC=C[C@](CC)([C@H]45)[C@@H](OC(C)=O)[C@]3(O)C(=O)OC)C2)C1 (some centres undefined),0.969%
14,CC=CC(=O)N(CC)c1ccccc1C,-0.476%
15,COCCCCC(=NOCCN)c1ccc(C(F)(F)F)cc1,3.82%
16,Cn1cc(C=C2C(=O)Nc3cccnc32)c2ccccc21,18.6%
17,COc1ccc(-c2oc3c(CC=C(C)C)c(OC4O[C@H](CO)[C@@H](O)[C@H](O)[C@@H]4O)cc(O)c3c(=O)c2OC2O[C@@H](C)[C@H](O)[C@@H](O)[C@@H]2O)cc1 (some centres undefined),-2.85%

row,SMILES,"activity change, negative = inhibition"
1,N#CC1(c2ccc(NC(=O)c3cccnc3NCc3ccncc3)cc2)CCCC1,-0.316%
2,C[C@]12CCC3c4ccc(O)cc4CCC3C1CCC2=O (some centres undefined),-0.982%
3,O=C(NCc1ccncc1)C12C[C@H]3C[C@@H](C1)CC(c1ccc(Cl)cc1)(C3)C2,2.24%
4,CNC(=O)c1ccccc1Sc1ccc2c(C=Cc3ccccn3)n[nH]c2c1,-3.53%
5,C[C@H]1[C@H](NC(=O)C(=NOC(C)(C)C(=O)O)c2csc(N)n2)C(=O)N1S(=O)(=O)O,0.0975%
6,Nc1ncnc2c1ncn2[C@@H]1O[C@H](CO)C[C@@H]1O,0.717%
7,CO[C@H]1C=CC=C(C)C(=O)NC2=CC(=O)C(NCCN(C)C)=C(C[C@@H](C)C[C@H](OC)[C@@H](O)[C@@H](C)C=C(C)[C@@H]1OC(N)=O)C2=O,-0.362%
8,CO[C@H]1C=CO[C@@]2(C)Oc3c(C)c(O)c4c(O)c(c5c(c4c3C2=O)NC2(CCN(CC(C)C)CC2)N=5)=NC(=O)C(C)=CC=C[C@H](C)[C@H](O)[C@@H](C)[C@@H](O)[C@@H](C)[C@H](OC(C)=O)[C@H]1C,-12.4% [at 114 µM]
9,O=C(O)c1ccc(-c2cc3cccnc3c(-c3ccc4nonc4c3)n2)cc1,2.15%
10,NC(=O)NN=Cc1ccc([N+](=O)[O-])o1,-0.119%
11,O=C1c2c(O)cc(O)cc2O[C@H](c2cc(O)c(O)c(O)c2)[C@H]1O,-8.46%
12,Cc1ccc(/C=N/NC(=O)c2ccccc2Oc2ccccc2)o1,-6.99%
13,CC[C@H]1OC(=O)[C@H](C)[C@@H](O[C@H]2C[C@@](C)(OC)[C@@H](O)[C@H](C)O2)[C@H](C)[C@@H](O[C@@H]2O[C@H](C)C[C@H](N(C)C)[C@@H]2O)[C@](C)(O)C[C@@H](C)CN(C)[C@H](C)[C@@H](O)[C@]1(C)O,-6.08%
14,Nc1nc(F)nc2c1ncn2[C@@H]1O[C@H](COP(=O)(O)O)[C@@H](O)[C@H]1O,-0.522%
15,CC=CCC=CCCC(=O)[C@H]1O[C@@H]1C(N)=O,-6.39%
16,N#CC(=C(N)Sc1ccccc1N)C(C#N)=C(N)Sc1ccccc1N,-22.5%
17,C[N+]1(C)[C@@H]2CC(OC(=O)[C@H](CO)c3ccccc3)C[C@H]1[C@H]1O[C@@H]12 (some centres undefined),-2.55%
